These results are taken from PubChem BioAssay AID1986 (Sanford-Burnham Center for Chemical Genomics, 2009).

For orientation: inhibition means the change of the read-out against control, counted positive when it falls.

Values joined by “and” are separate entries in the source; they are usually repeats but may differ in a detail not shown here. Identical values can stand only once. Screen size: about 290,000 compounds; about 890 (0.31%) were called active. The sample holds actives, similar compounds and a random draw of the others, so the mix is not that of the screen. Cut-off read from the data, not from the text of the source: active = inhibition mostly above about 52% (no sharp cut-off); inactive = mostly below about 76%.

The assay can be described thus: inhibitors of HIV fusion peptide binding, primary screen, biochemical, uHTS, fluorescence dequenching (AID 1986). The note with it: cell-free peptide binding, 30 min, stronger effect = higher value.
[1] abbreviates: measured here: repeat confirmation average inhibition, at 18.6 µM.

As to `CCOC(=O)c1sc(NC(=O)c2cc3n(n2)C(C(F)(F)F)CC(c2ccccc2)N3)c(C(=O)OCC)c1C` (centres undefined), where the note is “at 20 µM”, the inhibition was 0.6% (inactive). Turning to `Nc1ccc2nc(SCc3ccc([N+](=O)[O-])cc3)sc2c1`, the inhibition (at 20 µM) was 1.8% (inactive).

Regarding `Cc1ccc(/C(O)=C2/C(=O)C(=O)N(CC(=O)O)C2c2ccc([N+](=O)[O-])cc2)cc1` (centres undefined), the inhibition (at 20 µM) is 3.5% (inactive).

Take `O=C1/C(=C\c2cc(Cl)c(O)c(Cl)c2)SC(=S)N1Cc1ccccc1`: the inhibition (at 20 µM) is 159% (inactive).

Regarding `CCn1nc([N+](=O)[O-])c(C(C#N)c2nc3ccccc3n2C)c(Cl)c1=O` (centres undefined), the inhibition (at 20 µM) is 9.2% (inactive). On the same count and under the same terms, for `O=Cc1cn(CCC(=O)O)nc1-c1cccc(Br)c1` the value was 1.1% (inactive). As for `O=C(O)CCCCCN1C(=O)/C(=C\c2ccncc2)SC1=S`, under “at 20 µM”, the inhibition is 6.4% (inactive). On to `CN(C)c1ccc(/C=N/N(CCO)C2=NS(=O)(=O)c3ccccc32)cc1`, for which, under “at 20 µM”, the inhibition was 159% (inactive). `COc1cc(-c2cc(=O)c3ccccc3o2)ccc1O`: the inhibition (at 20 µM) is -1.9% (inactive).

Take `COc1ccc(C(=O)N/N=C/c2sc3ccccc3c2O)cc1`: where the note is “at 20 µM”, the inhibition is 34.9% (inactive). The same measure, in the same setting: for `Cc1ccc(N=C2NC(=O)S/C2=C\c2ccco2)cc1` the value was 47.8% (inactive); for `Brc1ccc(/C=C/C=N/Nc2nc3ccccc3s2)cc1`, -4.3% (inactive). In the case of `O=C(N/N=C/c1ccc(-c2ccc(Cl)c(C(=O)O)c2)o1)c1cc2c(ccc3ccccc32)o1`, the inhibition (at 20 µM) is 50.3% (active).

For the molecule `CCOC(=O)c1nc2sc3c(c2c(=O)[nH]1)CCCC3`, the inhibition (at 20 µM) is 0.4% (inactive) and 2.4% (inactive). Consider `CCOc1ccc(/C=c2\sc3nc(-c4ccco4)nn3c2=O)cc1OCC`, for which the inhibition (at 20 µM) was 21.5% (inactive).

`CC(C)CSC1=NSC2=NC(=O)/C(=C\c3coc4ccccc4c3=O)C(=N)N12`: the inhibition (at 20 µM) is 148% (inactive).

For `CCOc1cc2c(cc1/C=C/C(=O)O)OC(C)C2` (centres undefined), where the note is “at 20 µM”, the inhibition was -2.8% (inactive). As to `CCN(CC)c1ccc(/C=C/c2cccc[n+]2C)c(OC)c1`, the inhibition was 77.3% (active) (at 20 µM) and 63.6% under setting [1]. Consider `CC(C)NC(=O)/C(C#N)=C\c1ccc(N(C)C)o1`, for which the inhibition reads like this: (at 20 µM) 78.6% (active); under setting [1], 59.9%. In the case of `Cc1ccc(N=Cc2cc(Cc3ccccc3Cl)cc([N+](=O)[O-])c2O)c(O)c1`, the inhibition (at 20 µM) was 64% (active) and the inhibition under setting [1] worked out at 57.3%.

Take `Oc1oc(-c2ccccc2Br)nc1C=Nc1ccc(Br)cn1`: the inhibition (at 20 µM) was -0.2% (inactive).

In the case of `O=C1Nc2ccccc2Oc2cc([N+](=O)[O-])cc(Oc3ccccc3)c21`, under “at 20 µM”, the inhibition is 59.7% (active). For the molecule `O=C(O)c1cccc(NC(=S)N/N=C/c2cccc(O)c2)c1`, the inhibition (at 20 µM) was 1.3% (inactive). For `COc1cccc(/C=C2\Oc3cc(OCC(=O)N4Cc5ccccc5C[C@H]4C(=O)O)ccc3C2=O)c1`, the inhibition (at 20 µM) is 64.4% (inactive) and the inhibition under setting [1] is 40.9%. For `O=C(Nc1nc(-c2ccco2)c(-c2ccco2)s1)C1CCC1`, for the setting “at 20 µM”, the inhibition was 63.8% (active). For `COc1ccccc1/C=C/C=N/n1c(-c2ccncc2)n[nH]c1=S`, the inhibition (at 20 µM) was 1.2% (inactive).

For the molecule `CN(C(=O)COC(=O)CNC(=O)c1ccccc1Cl)c1ccccc1`, the inhibition (at 20 µM) is -0.3% (inactive).

Regarding `CCCN1CCN(C(=O)CCn2c(=O)c3cccn3c3cccnc32)CC1`, the inhibition (at 20 µM) was 0.2% (inactive). For the molecule `CC(C)[C@@H]1NC(=O)N(c2ccc(Oc3ccccc3)cc2)C1=O`, the inhibition (at 20 µM) was -2.5% (inactive).

`O=c1/c(=C\c2cccn2-c2ccccc2)sc2nc3ccccc3n12`: the inhibition (at 20 µM) is 3.1% (inactive).

`O=C1NC(=S)/C(=C\c2ccc(-c3ccccc3Cl)o2)S1`: the inhibition runs as follows: (at 20 µM) 70.7% (inactive); under setting [1], 0.5%. For `COc1ccc(/C=C2\C(=O)NC(=S)N2C(=O)c2ccc(F)cc2)cc1`, the inhibition was 70.6% (active) (at 20 µM) and 59.8% under setting [1]. `O=c1cc(O)c2sc(Nc3ccc(F)cc3)nc2[nH]1`: the inhibition (at 20 µM) was 23.5% (inactive).

Consider `CCOC(=O)CC1C(=O)NCCN1c1nc2c(C)cccn2c(=O)c1/C=C1\SC(=S)N(C(C)CC)C1=O` (centres undefined), for which the inhibition (at 20 µM) was 137% (inactive). As for `O=C(O)c1ccccc1N/N=C/c1c(Sc2nnnn2-c2ccccc2)nc2ccccn2c1=O`, the inhibition (at 20 µM) was 80.8% (active) and the inhibition under setting [1] was 54.8%. Turning to `COC(=O)c1sccc1NC(=O)Nc1ccc(OC)cc1`, the inhibition (at 20 µM) is 1.8% (inactive). In the case of `O=C(Oc1cccc(-n2cnnn2)c1)c1ccco1`, the inhibition (at 20 µM) is 12% (inactive).

In the case of `CCCOc1cc(C)c(S(=O)(=O)n2ccc(C)n2)cc1C`, the inhibition (at 20 µM) is 1% (inactive). On the same count and under the same terms, with `CC(C)C1Nc2ccc(C(=O)O)cc2C2C=CCC21` (centres undefined) the figure was 50.1% (active). As for `CCOc1ccc(/C=C2\N=C(c3cccs3)OC2=O)cc1OC`, the inhibition (at 20 µM) is 6.4% (inactive).

On to `COc1ccc(NCC(=O)N/N=C(\C)c2cc3ccccc3o2)cc1`, for which, under “at 20 µM”, the inhibition was -3.3% (inactive). In the case of `Cc1ccc(C(=O)C2=C(O)C(=O)N(Cc3ccco3)C2c2cccc(Cl)c2)o1` (centres undefined), the inhibition (at 20 µM) is 25.7% (inactive). For the molecule `Cc1ccc(N/N=C/c2ccc3c(c2)OCCO3)cc1Cl`, the inhibition (at 20 µM) was 2.7% (inactive). Still for that read-out and setting: for `O=C(CC1Nc2cccc3cccc(c23)NC1=O)Nc1ccccc1` (centres undefined) the value was 57.7% (active); for `CC[n+]1c(/C=C/c2c[nH]c3ccccc23)ccc2cc(C)ccc21`, 142% (inactive); for `COc1ccccc1N1C(=N)S/C(=C\c2ccc(-c3ccccc3C(=O)O)o2)C1=O`, 54% (active). As to `COc1ccc(OC)c(/C=C2\Oc3cc(OCC(=O)N4CC(O)C[C@H]4C(=O)O)ccc3C2=O)c1` (some centres undefined), the inhibition (at 20 µM) was 2.3% (inactive). The same measure, in the same setting: with `COc1cc(/C=C2\SC(=O)NC2=O)ccc1Oc1ccc([N+](=O)[O-])cc1[N+](=O)[O-]` the figure was 63% (active); with `CC(=O)Nc1sc(N/N=C/c2ccccc2)nc1-c1ccc(C)cc1`, 0.1% (inactive).

Turning to `CCCC1=C/C(=C/c2ccc(-c3ccccc3OC)o2)C(=O)O1`, where the note is “at 20 µM”, the inhibition was 32% (inactive). For `COc1c(/C=C2\SC(=Nc3ccccc3Cl)NC2=O)cccc1[N+](=O)[O-]`, the inhibition (at 20 µM) is 20% (inactive).

Consider `O=C1N/C(=N\S(=O)(=O)Cc2ccccc2)S/C1=C/c1cccc([N+](=O)[O-])c1`, for which, for the setting “at 20 µM”, the inhibition is 30.7% (inactive). As to `CCOc1ccccc1-c1c2cc(O)c(=O)cc-2oc2cc(O)c(O)cc12`, the inhibition (at 20 µM) is 118% (active). As for `CC(=O)Nc1ccc(C(=O)N/N=C/C2CC3C=CC2C3)cc1` (centres undefined), the inhibition (at 20 µM) is -0.7% (inactive). With `COc1ccccc1N1C(C)=CC(=C(C#N)c2nc3ccccc3s2)C=C1C`, the inhibition (at 20 µM) was 26.5% (inactive). As for `CN1CCN(/N=C/c2ccc(-c3ccccc3)cc2)CC1`, the inhibition (at 20 µM) was 0% (inactive). Still for that read-out and setting: with `CCOc1ccc(N(C)C(=O)CCc2nnc3ccc(N4CCC5(CC4)OCCO5)nn23)cc1` the figure was 0.1% (inactive).
